Screening data from PubChem.
Pf growth 48h – P. falciparum growth inhibition at 48 hours (one generation); P. falciparum luciferase growth in erythrocytes, 48 h; AID 504832; Potency, µM (series often up to 28.7 µM), inactives show at the top dose activity change, negative = inhibition, actives largely listed as inhibitors; hit rate 5.9% among 310,000; further: on the % scale 0 is the no-effect control and ±100 the full control effect
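In quantitative HTS format, infected erythrocytes bearing luciferase-reporter parasites were treated for a single generation at 37 C. Luminescence after adding detection reagent served as the growth measure.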
Pf growth 96h – inhibits malaria parasite growth, 96 h. P. falciparum luciferase reporter growth, 96 h. Potency, µM (highest dose often 28.7 µM), for the others: at the top dose activity change, negative = inhibition, actives largely listed as inhibitors. hit rate 6.9% among 320,000; further: on the % scale 0 is the no-effect control and ±100 the full control effect
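Readout is luminescence from an integrated firefly luciferase in P. falciparum. Red cells, 2% hematocrit and 0.05% parasitemia final, were cultured with compound through two parasite generations (96 hours) at 37 C, 5% CO2.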
SARS PLP yeast – blocks SARS-CoV papain-like protease in a yeast assay | S. cerevisiae expressing SARS-CoV PLpro, growth rescue | Potency, µM (titrated, usually from 32.9 µM), for the others: at the top dose activity, positive = growth rescue, most hits filed as activators | hit rate 0.19% among 330,000 | AID 485353; calls by dose curve; further: 0% is about no effect; nearly all actives have a fitted effect of over 55% in size
NS1 function inh – inhibitors of influenza NS1 protein function. Potency, µM (highest dose often 46.1 µM), for inactives: top-dose activity, positive = more growth. hit rate 0.4% among 270,000. AID 2326; calls by dose curve; further: actives are rising curves; nearly all actives have a fitted effect of over 50% in size
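A cell-based growth assay was used: compounds that relieve NS1-induced slow growth of budding yeast raise OD600. Assay medium was yeast nitrogen base with ammonium sulphate and -URA supplement, pH 6.0, with 2% galactose.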
HCV inhibitor – HCV inhibition. Huh7.5.1 HCVcc-Cre infection, luciferase reporter, 44 h. Potency, µM (titrated, usually from 41.8 µM), inactives show at the highest dose activity change, negative = inhibition, actives largely listed as inhibitors. hit rate 3.4% among 340,000. AID 651820; further: on the % scale 0 is the no-effect control and ±100 the full control effect
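Seed cells (1,000/well) for 4 h; treat with compound and infect with HCVcc-Cre, moi about 0.5. Incubate 44 h, then detect luciferase activity.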
AMA1-RON2 inh – disrupts binding of P. falciparum AMA1 to RON2 | hit rate 0.2% among 360,000 | Potency, µM (doses to about 58.2 µM), for inactives: at the highest dose activity change, negative = inhibition, hits mostly inhibitors | AlphaScreen AMA1-biotinylated RON2 peptide binding;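 further: 0% = vehicle wells and -100% = peptide control; nearly all actives have a fitted effect of over 45% in size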
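AMA1 (3D7) with his tag at 25 nM final met compounds first, then biotinylated RON2 peptide at 25 nM; detection used donor plus acceptor beads, 10 µg/mL apiece, read by AlphaScreen after 30 min at room temperature.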
* marks the source's active call; other numbers are inactive results; ? = inconclusive; / = no result given. In the library only some 12% were active in any assay of this set; here they are far more common. Unless noted, the call rests on the fitted dose curve; in most records, active means well fitted curve in the direction sought with a large enough effect; inconclusive means small, poorly fitted or top-dose-only effect, or another doubt; inactive means no such curve, though single readings can be large; an effect the other way counts as inactive or inconclusive. Potency means the concentration at half of the fitted maximal effect.

SMILES	Pf growth 48h	Pf growth 96h	SARS PLP yeast	NS1 function inh	HCV inhibitor	AMA1-RON2 inh
COCCCNC(=O)c1ccc2c(c1)ncn2-c1ccc(C)cc1C	12µM*	0%	-2%	-8%	-13%	12%
CC(=O)N1c2ccc(S(=O)(=O)NCCC(=O)N(C)Cc3ccccc3)cc2CC1C (centres undefined)	1%	7.4µM*	-7%	-4%	14%	-2%
CCN(CC)S(=O)(=O)c1ccc(C2=NOC3(C2)N(C)c2ccccc2C3(C)C)cc1 (centres undefined)	12µM*	13µM*	-3%	2%	-13%	-6%
O=C(Nc1ncccc1O)c1ccc(NS(=O)(=O)c2ccc3[nH]c(=O)[nH]c3c2)cc1	0.13µM*	0.1µM*	-2%	/	2%	0%
O=C1c2c(O)cc(O)cc2O[C@H](c2ccc(O)c(O)c2)[C@H]1O	/	/	0%	/	0.56µM*	-18%
O=C(NCC(c1ccco1)N1CCCC1)c1cn(Cc2ccccc2)nc1-c1ccccc1 (centres undefined)	?	9.3µM*	3%	/	-3%	-1%
Cc1[nH]c2ccccc2c1/C=N/NC(=S)NC(C)C	-18%	?	-1%	2%	10µM*	30%
Cn1c(-c2ccsc2)c(-c2cccs2)c2cc(-c3ccc4[nH]ccc4c3)ccc21	5.2µM*	5.9µM*	-3%	/	?	-9%
Cc1ccc(S(=O)(=O)N(C)c2c(C)ccc(S(=O)(=O)NC(C)(C)C)c2C)cc1	?	23%	0%	2%	-24%	2%
CC(C)NC(=O)N(C)C[C@H]1Oc2ccc(NC(=O)Nc3ccccc3)cc2C(=O)N([C@@H](C)CO)C[C@@H]1C	/	/	2%	/	9%	10%
COc1cc(C(C[N+](=O)[O-])c2c(C)[nH]c3ccccc23)cc(OC)c1OC (centres undefined)	13µM*	12%	-1%	-11%	?	-9%
COc1ccc(NC(=O)NNC(=O)c2ccccc2-n2cccc2)cc1OC	1%	?	2%	4%	5%	62%
Cn1cc(CN2CCCC(CO)(Cc3ccccc3)C2)c2ccccc21 (centres undefined)	12µM*	-17%	0%	4%	?	-6%
C/C(=N\Nc1ccc(S(=O)(=O)N2CCCCC2)cn1)c1cccc(Br)c1	10µM*	?	-15%	/	?	0%
O=C(c1ccccc1)N1CCC(CC2CC(c3cccc(Br)c3)=NO2)(C(=O)NCC2CCCCC2)CC1 (centres undefined)	?	5.2µM*	0%	?	7%	-2%
CSC(=Nc1ccccc1)C(C#N)c1nc2ccccc2[nH]1 (centres undefined)	?	?	0%	-8%	-23%	13%
CC(=O)c1ccccc1NC(=O)COC(=O)c1c(C)nn(-c2ccccc2)c1C	24%	73%	-2%	/	?	28%
CCNc1nc(NCC)n2c(SCC(=O)c3ccccc3F)nnc2n1	?	?	-2%	/	?	-3%
Cc1cc(NC(=O)CSc2nc3c([nH]c4ccccc43)c(=O)n2-c2cccc(C(F)(F)F)c2)no1	12µM*	9.3µM*	17%	4%	?	-6%
CCCCN(C(=O)c1cccc(S(=O)(=O)N(C)c2ccc(C)cc2)c1)c1c(N)n(CCCC)c(=O)[nH]c1=O	0.37µM*	?	6%	/	?	-18%
O=[N+]([O-])c1ccc(Oc2ccc(S(=O)(=O)N3CCOCC3)cn2)cc1	3%	-3%	/	/	-10%	7%
N/C(=N\OC(=O)Cc1ccccc1[N+](=O)[O-])c1cccnc1	-8%	76%	-2%	-12%	12%	1%
CCOC(=O)c1ccc(NCCc2ccc(OC)c(OC)c2)c(N)c1	9.3µM*	?	2%	-20%	11%	?
Oc1ccccc1/C=N/Nc1nccnc1Cl	/	-11%	-33%	-186%	?	-5%
CCn1cc(C(=O)N(C)CC(OC)OC)c(=O)c2cc(S(=O)(=O)N3CCOCC3)ccc21	16%	6.6µM*	-4%	6%	15%	22%
SMILES	Pf growth 48h	Pf growth 96h	SARS PLP yeast	NS1 function inh	HCV inhibitor	AMA1-RON2 inh
O=C(CNc1cccc(S(=O)(=O)N2CCOCC2)c1)Nc1ccc(C(F)(F)F)cc1	6.6µM*	7.4µM*	5%	/	?	0%
Clc1ccccc1-c1nc(-c2ccc(Br)o2)no1	7%	?	-2%	-15%	?	8%
Cc1cccc(/C=C/c2onc(C)c2S(=O)(=O)N2CCC(C(=O)N3CCCCC3)CC2)c1	9.3µM*	?	-2%	?	10µM*	-7%
O=C(CNc1ccc2c(c1)OCO2)N/N=C\c1cn(Cc2ccc(F)cc2)c2ccccc12	?	?	-7%	13µM*	-13%	/
COc1cc(/C=N/Nc2nc3ccccc3[nH]c2=O)ccc1O	?	?	-4%	/	1%	-3%
NC(=O)NC(=O)COC(=O)CCSc1ccccc1	-1%	14%	0%	/	0%	?
CCNC(=O)C1CCCN(C(=O)c2cccc(Cl)c2)CC1 (centres undefined)	/	/	/	/	/	-4%
CN(C)S(=O)(=O)c1ccc(C(=O)N2CCN(S(=O)(=O)c3cccs3)CC2)cc1	-20%	-19%	4%	/	10%	0%
CC(C)c1ccccc1NC(=S)N1CCN(S(=O)(=O)c2cccs2)CC1	?	5.2µM*	0%	/	-8%	-4%
CCOc1ccc(CCNC(=O)CCC(=O)N2CCOc3ccccc32)cc1OCC	2%	2%	6%	-5%	?	-3%
Cc1ccc(OCC(=O)NNC(=O)c2cc3ccccc3o2)cc1C	29%	12µM*	5%	6%	-4%	-12%
CC(=O)c1c(C)[nH]c(C(=O)CSc2nnc(-c3ccc(Cl)cc3)n2CC2CCCO2)c1C (centres undefined)	/	5.9µM*	11%	12%	?	-3%
COCCCNC(=O)c1cccs1	8%	/	6%	-5%	-11%	0%
CCOc1cc(C(=O)N2CCC(CC3CC(c4ccccc4)=NO3)(C(=O)NCc3ccc(OC)cc3)CC2)cc(OCC)c1OCC (centres undefined)	/	/	/	/	?	-8%
CCO[C@@H]1OC(C(=O)N2CCN(Cc3ccc4c(c3)OCO4)CC2)=C[C@H](c2ccc(Br)cc2)[C@H]1CCCO	1.3µM*	4.1µM*	0%	-13%	?	-19%
Cc1cc[n+](CC(=O)c2ccccc2)c2ccccc12	?	-25%	2%	12%	-22%	8%
